In assay [1] the target is Tyrosine-protein kinase SYK (Homo sapiens) (UniProt P43405). The note with it: at 10 µM.
The target in assay [2] is T1, Mitogen-activated protein kinase kinase kinase 7 (Homo sapiens) (UniProt O43318).
T1 sequence (whole entry): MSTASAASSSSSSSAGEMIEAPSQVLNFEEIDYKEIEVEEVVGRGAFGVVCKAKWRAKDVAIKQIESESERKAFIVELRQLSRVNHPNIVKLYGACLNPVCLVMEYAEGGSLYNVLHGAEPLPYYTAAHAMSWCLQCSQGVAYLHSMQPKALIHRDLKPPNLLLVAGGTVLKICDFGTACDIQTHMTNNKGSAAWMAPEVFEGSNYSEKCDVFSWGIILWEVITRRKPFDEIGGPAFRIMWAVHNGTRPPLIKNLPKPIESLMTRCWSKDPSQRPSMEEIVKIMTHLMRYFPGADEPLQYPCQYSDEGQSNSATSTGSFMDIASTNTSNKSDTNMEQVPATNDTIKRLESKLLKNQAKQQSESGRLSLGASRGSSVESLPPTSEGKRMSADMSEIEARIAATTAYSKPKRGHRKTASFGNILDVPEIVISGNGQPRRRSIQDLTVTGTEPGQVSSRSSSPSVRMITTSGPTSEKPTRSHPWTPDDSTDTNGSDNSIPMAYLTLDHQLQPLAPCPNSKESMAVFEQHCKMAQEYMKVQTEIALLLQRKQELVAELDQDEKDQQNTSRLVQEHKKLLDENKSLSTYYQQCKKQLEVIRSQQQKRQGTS
The note with it: at 1 µM.

Assay [3] addresses T1, Mitogen-activated protein kinase kinase kinase 7 (Homo sapiens). The note with it: at 10 µM.
Assay [4] deals with T2, Serine/threonine-protein kinase TAO1 (Homo sapiens) (UniProt Q7L7X3).
T2 sequence (whole entry): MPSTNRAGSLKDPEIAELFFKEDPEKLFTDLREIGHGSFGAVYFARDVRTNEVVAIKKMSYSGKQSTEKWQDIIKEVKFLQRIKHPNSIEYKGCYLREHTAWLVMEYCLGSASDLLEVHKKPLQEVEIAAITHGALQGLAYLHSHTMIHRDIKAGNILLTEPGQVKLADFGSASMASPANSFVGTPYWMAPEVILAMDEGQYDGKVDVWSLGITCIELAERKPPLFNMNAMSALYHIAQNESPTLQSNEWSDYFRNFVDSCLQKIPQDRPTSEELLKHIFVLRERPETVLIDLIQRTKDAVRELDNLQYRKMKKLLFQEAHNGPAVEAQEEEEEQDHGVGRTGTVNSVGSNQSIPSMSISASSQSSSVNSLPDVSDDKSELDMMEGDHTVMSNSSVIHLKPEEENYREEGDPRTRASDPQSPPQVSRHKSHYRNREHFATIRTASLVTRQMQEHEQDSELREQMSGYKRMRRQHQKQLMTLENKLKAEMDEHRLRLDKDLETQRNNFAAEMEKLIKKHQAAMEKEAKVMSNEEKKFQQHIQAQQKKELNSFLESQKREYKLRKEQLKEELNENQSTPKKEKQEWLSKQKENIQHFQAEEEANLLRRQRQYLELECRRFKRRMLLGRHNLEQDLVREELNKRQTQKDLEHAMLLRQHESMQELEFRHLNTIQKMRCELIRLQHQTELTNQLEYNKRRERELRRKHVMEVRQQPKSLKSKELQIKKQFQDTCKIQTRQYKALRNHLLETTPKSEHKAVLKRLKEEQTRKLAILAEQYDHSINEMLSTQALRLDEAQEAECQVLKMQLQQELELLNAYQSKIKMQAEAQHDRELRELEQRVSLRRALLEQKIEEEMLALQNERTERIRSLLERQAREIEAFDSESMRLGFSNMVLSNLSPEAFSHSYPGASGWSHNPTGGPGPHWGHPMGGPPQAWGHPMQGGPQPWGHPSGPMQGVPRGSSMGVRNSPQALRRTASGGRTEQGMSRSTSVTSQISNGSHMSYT
The note with it: at 1 µM.

For assay [5], the target named is T2, Serine/threonine-protein kinase TAO1 (Homo sapiens). The note with it: at 10 µM.
Assay [6] concerns the target T3, Serine/threonine-protein kinase TAO2 (Homo sapiens) (UniProt Q9UL54).
T3 sequence (whole entry): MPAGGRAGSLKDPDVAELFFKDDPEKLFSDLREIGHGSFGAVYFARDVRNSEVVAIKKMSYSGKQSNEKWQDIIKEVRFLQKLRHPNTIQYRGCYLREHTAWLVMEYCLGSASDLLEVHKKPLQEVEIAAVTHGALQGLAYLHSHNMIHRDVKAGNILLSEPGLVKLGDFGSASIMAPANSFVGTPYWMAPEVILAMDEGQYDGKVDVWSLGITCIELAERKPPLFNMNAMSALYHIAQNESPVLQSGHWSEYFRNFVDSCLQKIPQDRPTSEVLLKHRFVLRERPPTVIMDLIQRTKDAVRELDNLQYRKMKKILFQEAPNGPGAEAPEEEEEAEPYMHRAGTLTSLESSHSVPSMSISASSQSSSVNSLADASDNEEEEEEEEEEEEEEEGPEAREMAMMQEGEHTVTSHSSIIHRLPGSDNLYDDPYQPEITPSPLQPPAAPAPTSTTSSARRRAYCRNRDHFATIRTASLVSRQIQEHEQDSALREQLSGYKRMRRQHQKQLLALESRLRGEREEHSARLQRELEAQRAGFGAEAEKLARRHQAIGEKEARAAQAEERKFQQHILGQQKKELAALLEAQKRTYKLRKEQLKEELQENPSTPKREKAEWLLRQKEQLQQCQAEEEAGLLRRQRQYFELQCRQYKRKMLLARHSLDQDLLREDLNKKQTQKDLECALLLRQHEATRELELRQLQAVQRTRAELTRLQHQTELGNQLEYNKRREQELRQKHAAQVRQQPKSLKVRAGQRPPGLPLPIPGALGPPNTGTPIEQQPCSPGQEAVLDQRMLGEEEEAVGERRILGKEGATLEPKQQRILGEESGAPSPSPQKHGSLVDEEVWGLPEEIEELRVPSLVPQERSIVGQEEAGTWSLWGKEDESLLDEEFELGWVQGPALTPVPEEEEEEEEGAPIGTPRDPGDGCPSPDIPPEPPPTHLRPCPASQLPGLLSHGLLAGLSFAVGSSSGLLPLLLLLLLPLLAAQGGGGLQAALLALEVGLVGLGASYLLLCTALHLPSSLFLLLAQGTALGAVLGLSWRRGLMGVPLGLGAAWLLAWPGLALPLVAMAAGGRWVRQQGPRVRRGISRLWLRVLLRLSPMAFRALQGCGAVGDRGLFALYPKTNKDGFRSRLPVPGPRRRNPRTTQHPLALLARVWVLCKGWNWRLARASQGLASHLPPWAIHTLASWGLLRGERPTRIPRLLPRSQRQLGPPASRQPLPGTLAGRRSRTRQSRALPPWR
The note with it: at 1 µM.

Assay [7] addresses T3, Serine/threonine-protein kinase TAO2 (Homo sapiens). Conditions: at 10 µM.
The target of assay [8] is T4, Serine/threonine-protein kinase TAO3 (Homo sapiens) (UniProt Q9H2K8).
T4 sequence (whole entry): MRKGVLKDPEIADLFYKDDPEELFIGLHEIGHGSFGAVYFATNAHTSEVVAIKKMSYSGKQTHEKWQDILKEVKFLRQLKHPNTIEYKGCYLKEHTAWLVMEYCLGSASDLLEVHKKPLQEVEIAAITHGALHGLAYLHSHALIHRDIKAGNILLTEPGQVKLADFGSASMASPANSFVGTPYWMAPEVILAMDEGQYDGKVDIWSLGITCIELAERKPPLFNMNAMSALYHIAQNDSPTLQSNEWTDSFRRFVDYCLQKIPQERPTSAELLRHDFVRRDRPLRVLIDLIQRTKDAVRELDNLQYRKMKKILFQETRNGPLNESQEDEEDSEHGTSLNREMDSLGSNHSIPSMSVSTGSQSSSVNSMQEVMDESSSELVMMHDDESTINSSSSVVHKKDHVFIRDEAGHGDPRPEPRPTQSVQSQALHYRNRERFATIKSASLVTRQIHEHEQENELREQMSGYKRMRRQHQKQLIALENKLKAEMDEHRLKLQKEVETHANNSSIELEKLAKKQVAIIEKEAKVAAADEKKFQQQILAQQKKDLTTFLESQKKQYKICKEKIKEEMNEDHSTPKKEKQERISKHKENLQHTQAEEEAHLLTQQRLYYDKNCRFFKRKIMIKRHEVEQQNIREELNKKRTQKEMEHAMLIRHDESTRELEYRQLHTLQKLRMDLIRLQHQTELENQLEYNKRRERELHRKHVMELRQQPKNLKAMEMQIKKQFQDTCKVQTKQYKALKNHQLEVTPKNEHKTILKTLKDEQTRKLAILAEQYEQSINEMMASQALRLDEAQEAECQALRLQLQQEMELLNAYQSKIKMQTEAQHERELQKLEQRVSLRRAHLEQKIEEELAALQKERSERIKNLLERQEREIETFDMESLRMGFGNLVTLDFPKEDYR
Conditions: at 1 µM.

Assay [9] concerns the target T4, Serine/threonine-protein kinase TAO3 (Homo sapiens). Conditions: at 10 µM.
Assay [10] concerns the target T5, Serine/threonine-protein kinase TBK1 (Homo sapiens) (UniProt Q9UHD2).
T5 sequence (whole entry): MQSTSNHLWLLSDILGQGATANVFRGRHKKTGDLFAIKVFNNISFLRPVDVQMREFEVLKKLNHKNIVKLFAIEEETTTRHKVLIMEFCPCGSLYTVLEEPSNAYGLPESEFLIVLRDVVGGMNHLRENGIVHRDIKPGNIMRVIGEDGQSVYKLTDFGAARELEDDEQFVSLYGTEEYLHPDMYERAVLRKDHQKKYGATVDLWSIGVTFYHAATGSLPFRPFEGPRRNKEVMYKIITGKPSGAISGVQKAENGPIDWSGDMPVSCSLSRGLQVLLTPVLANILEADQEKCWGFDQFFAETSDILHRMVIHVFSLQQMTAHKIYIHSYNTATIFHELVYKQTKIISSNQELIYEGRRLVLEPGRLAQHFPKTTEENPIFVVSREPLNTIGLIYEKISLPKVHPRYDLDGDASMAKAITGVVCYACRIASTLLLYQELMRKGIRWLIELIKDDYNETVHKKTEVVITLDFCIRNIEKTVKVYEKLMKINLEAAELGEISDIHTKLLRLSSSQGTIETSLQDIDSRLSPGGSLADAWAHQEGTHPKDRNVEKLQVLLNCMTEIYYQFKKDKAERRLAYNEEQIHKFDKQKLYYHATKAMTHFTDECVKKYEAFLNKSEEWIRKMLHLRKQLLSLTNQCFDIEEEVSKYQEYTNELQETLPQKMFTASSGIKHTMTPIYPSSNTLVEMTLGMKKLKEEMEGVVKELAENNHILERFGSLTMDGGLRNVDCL
The note with it: at 1 µM.

This note sets out measurements from ChEMBL document CHEMBL2218924, “A broad activity screen in support of a chemogenomic map for kinase signalling research and drug discovery” (Biochem J, 2013).

Molecules are shown by their SMILES.

In the case of `CC#CC(=O)Nc1cc2c(Nc3ccc(F)c(Cl)c3)ncnc2cn1`, the residual activity in assay [1] came to 87%; in assay [2], 91%; in assay [3], 96%; in [4] it was 104%; in assay [5], 89%; in assay [6], 97%. The residual activity in assay [7] worked out at 80%; in assay [8], 96%; in assay [9], 95%; in [10], 78%.
